Results filed as inconclusive are left out. Activity calls are given as the source filed them. Calls follow the shape of the dose curve; as a rule, active = well fitted curve in the direction sought with a large enough effect in the repeat runs; inconclusive = weak or mixed curves; inactive = no such curve, though single readings can be large; an effect the other way counts as inactive or inconclusive.
Test system: not listed separately
Assay: qHTS assay to identify small molecule antagonists of the androgen receptor (AR) signaling pathway using the MDA cell line in the presence of 0.5 nM R1881 - cell viability counter screen (AID 1259242); also: nearly all actives have a fitted effect of over 45% in size
Conditions: MDA-kb2 viability, CellTiter-Fluor protease fluorescence, 16 h; series mostly up to 92.4 µM; viability change, negative = cytotoxic: at the top concentration
Method in brief: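 Concentration-response screen of compounds for toxicity in MDA-kb2 reporter cells: 16 hr at 37C with 0.5 nM R1881, endpoint live-cell protease fluorescence measured in the reporter wells.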
% is scaled to controls: 0 for no effect and ±100 for the full control effect; potency is read from the fitted curve at half-maximal effect.

SMILES | viability change, negative = cytotoxic | Potency
CCCC(C)C=O (stereo not given) | 0.753% (inactive) | 
CC(O)(c1ccc(Cl)cc1)c1ccc(Cl)cc1 | -7.09% (inactive) | 
C=Cc1ccc(O)c(OC)c1 | 4.63% (inactive) | 
Cc1cc(Br)ccc1NC(=O)CCl |  | 48.6 µM (active)
c1ccc2cc3c4ccccc4c4ccccc4c3cc2c1 | -5.89% (inactive) | 

Target: Androgen receptor (Homo sapiens) (UniProt P10275)
Assay: qHTS assay to identify small molecule antagonists of the androgen receptor (AR) signaling pathway using the MDA cell line in the presence of 0.5 nM R1881 (AID 1259243); also: nearly all actives have a fitted effect of over 50% in size
Conditions: MDA-kb2 MMTV-luciferase, R1881 0.5 nM, 16 h; series mostly up to 92.4 µM; activity, negative = inhibition: at the top concentration
Method in brief: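 With R1881 held at 0.5 nM (final), compound effects on MMTV-luciferase expression in MDA-kb2 cells were scored by luminescence after a 16 hr, 37C incubation.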

Sequence of Androgen receptor (Homo sapiens) (P10275 whole entry, looked up): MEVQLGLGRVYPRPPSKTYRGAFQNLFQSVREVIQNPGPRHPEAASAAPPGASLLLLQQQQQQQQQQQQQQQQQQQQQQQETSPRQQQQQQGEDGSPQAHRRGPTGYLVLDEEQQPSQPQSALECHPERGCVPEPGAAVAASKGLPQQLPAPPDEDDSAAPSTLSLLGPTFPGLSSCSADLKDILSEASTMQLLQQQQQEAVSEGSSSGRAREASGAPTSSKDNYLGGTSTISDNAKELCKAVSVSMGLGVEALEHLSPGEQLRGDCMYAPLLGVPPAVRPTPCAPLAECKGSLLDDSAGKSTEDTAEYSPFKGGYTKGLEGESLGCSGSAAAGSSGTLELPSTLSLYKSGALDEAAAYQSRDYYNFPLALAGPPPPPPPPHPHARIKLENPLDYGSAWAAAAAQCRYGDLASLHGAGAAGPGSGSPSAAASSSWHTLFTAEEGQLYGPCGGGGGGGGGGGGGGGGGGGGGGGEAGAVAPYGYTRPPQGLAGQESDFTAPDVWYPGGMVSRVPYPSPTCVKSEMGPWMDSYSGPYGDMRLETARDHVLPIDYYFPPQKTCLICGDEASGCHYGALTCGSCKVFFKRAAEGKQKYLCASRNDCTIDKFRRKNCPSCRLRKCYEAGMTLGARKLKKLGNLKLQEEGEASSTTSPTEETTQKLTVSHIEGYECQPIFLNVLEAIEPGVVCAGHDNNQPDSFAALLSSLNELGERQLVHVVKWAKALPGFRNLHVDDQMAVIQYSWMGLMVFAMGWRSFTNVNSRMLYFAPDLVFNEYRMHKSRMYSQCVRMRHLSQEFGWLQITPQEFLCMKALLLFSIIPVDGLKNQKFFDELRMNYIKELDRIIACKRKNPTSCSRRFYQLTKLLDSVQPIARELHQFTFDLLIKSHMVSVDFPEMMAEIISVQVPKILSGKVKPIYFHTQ

SMILES | activity, negative = inhibition | Potency
Cc1ccc(N=Nc2c(O)ccc3ccccc23)c(C)c1 | 29.1% [at 42.5 µM] (inactive) | 
C/C=C/C(=O)OCC(C)C | 9.42% (inactive) | 
CC(C)(C)c1cc(CCC(=O)OCCSCCOC(=O)CCc2cc(C(C)(C)C)c(O)c(C(C)(C)C)c2)cc(C(C)(C)C)c1O | 8.96% [at 42.5 µM] (inactive) | 
C=Cc1ccncc1 | 19.3% (inactive) | 
CCN(CC)c1ccc(N=Nc2ccccc2)cc1 | 19.4% (inactive) | 
Brc1cc(Br)cc(Br)c1 | 14.9% (inactive) | 
N#Cc1ccc(C/C(=N/NC(=O)Nc2ccc(OC(F)(F)F)cc2)c2cccc(C(F)(F)F)c2)cc1 | -13.2% (inactive) | 
CSc1nnc(C(C)(C)C)c(=O)[nH]1 | -0.406% (inactive) | 
CCOC(=O)OC(=O)OCC | -4.31% (inactive) | 
O=C(CCCCCCCCc1cccnc1)N1CCC(C=C(c2ccccc2)c2ccccc2)CC1 |  | 27.3 µM (active)
COc1cc(/C=C/C(=O)CC(=O)/C=C/c2ccc(O)c(OC)c2)ccc1O |  | 15.4 µM (active)
CC(C=O)c1ccccc1 (stereo not given) | 27.7% (inactive) | 
CCC1(C)C(=O)N(Cl)C(=O)N1Cl (stereo not given) | 2.25% (inactive) | 
CN[C@H]1CC[C@@H](c2ccc(Cl)c(Cl)c2)c2ccc(S(N)(=O)=O)cc21 |  | 30.6 µM (active)
O=C(NCc1ncc(C(F)(F)F)cc1Cl)c1c(Cl)cccc1Cl |  | 54.5 µM (active)
CCCCCCCCCCCCS(=O)(=O)Cl | 0.127% [at 19 µM] (inactive) | 
Cc1cccc2c1ccc1ccccc12 |  | 15.4 µM (active)
CCc1cccc(C)c1N(C(=O)C(=O)O)C(C)COC (stereo not given) | 9.78% (inactive) | 
CCC(=O)OC/C=C(\C)CCC=C(C)C | 0.681% (inactive) | 
CC(=O)[C@]1(O)Cc2c(O)c3c(c(O)c2[C@@H](O[C@H]2C[C@H](N)[C@H](O)[C@H](C)O2)C1)C(=O)c1ccccc1C3=O |  | 0.531 µM (active)

— PubChem BioAssay (Tox21)
